This is an account of results in PubChem BioAssay (NCATS).

Experiment [1] in a line: qHTS for Inhibitors of Cell Surface uPA Generation: Validation Assay (AID 493164).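 Further: RAW 264.7 macrophage cells exposed to compound for 18 h; 0% is about no effect.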 In a few lines:
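ATP-Lite luminescence read-out: ATP remains high when uPA activity-dependent LF translocation into the cytoplasm is blocked. RAW 264.7 cells, 18 h compound exposure at 37 C; 7-point titration, 2.45 nM to 38.3 uM final.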
A general note: In qHTS, concentration-response curves come from the screen itself.

For experiment [2], the target named is Peptidyl-prolyl cis-trans isomerase NIMA-interacting 1 (Homo sapiens) (UniProt Q13526). Kind of experiment: qHTS Validation Assay to Find Inhibitors of Pin1 (AID 504536; active means well fitted inhibition curve with a large enough effect in the polarisation, with a control signal flat, not every such curve was filed as active; the % refers to the polarisation;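 further: 0% = full Pin1 enzyme wells and -100% = no-enzyme wells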). In a few lines: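 Fluorescence polarization competition: compounds (titration) displace HiFluor-488-labeled Pin1-1b peptide from Pin1 (0.3 uM final) in pH 7.5 HEPES buffer with DTT, 10 min at room temperature; %Activity normalized to no-enzyme wells, curves fitted.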

The target of experiment [3] is Phosphoglycerate kinase, glycosomal (Trypanosoma brucei brucei) (UniProt P07378). Kind of experiment: qHTS Validation Assay to Find Inhibitors of Phosphoglycerate Kinase (AID 504547).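 Further: control wells lack PGK and mark full inhibition.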 In a few lines:
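Compounds are pinned into the substrate/PGK mixture, and GAPDH (100nM final) is added to start the reaction by producing 1,3-BPG. After 60 minutes at room temperature, Kinase-Glo Plus is added and luminescence is measured 10 minutes later.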

Experiment [4] concerns the target phosphoglycerate mutase (Leishmania major) (UniProt Q4Q090). In words: qHTS Validation Assay to Find Inhibitors of Phosphoglycerate Mutase (AID 504548). Further: series mostly up to about 58 µM; on the % scale 0 is the no-effect control and ±100 the full control effect. In short, it runs like this: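 Lm PGAM at 1.25 nM final with substrate in 100 mM TEA pH 7.6, 5 mM MgCl2, 0.01% Tween-20; 45 min at room temperature. Kinase-GloPlus added, 10 min, end-point luminescence read.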
In experiment [5] the target is Ubiquitin carboxyl-terminal hydrolase 1 (Homo sapiens) (UniProt O94782). Kind of experiment: Inhibitors of USP1/UAF1: Pilot qHTS (AID 504865).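 Further: rhodamine fluorescence freed from ubiquitin-rhodamine substrate followed over time; top concentration of the series differs between compounds; on the % scale 0 is the no-effect control and ±100 the full control effect; nearly all actives have a fitted effect of over 35% in size.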 In a few lines:
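USP1/UAF1 complex (1nM) preincubated with compound 15 min at room temperature, then Ub-Rho substrate (150nM final) added. Fluorescence read kinetically at 480/540 nm, 6 reads every 60 seconds. Buffer: 50mM HEPES pH 7.8, 0.5mM EDTA, 0.1 mg/ml BSA, 1mM TCEP, 0.01% Tween-20.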

The nature of experiment [6]: qHTS for Inhibitors of ATXN expression: Validation (AID 588378). Further: series mostly up to about 57 µM; on the % scale 0 is the no-effect control and ±100 the full control effect; nearly all actives have a fitted effect of over 75% in size. In a few lines: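 Luminescence from an ATXN2-FFLuc reporter in HEK293 cells served as read-out after 24 h compound treatment at 37 degrees C; CellTiter-Fluor fluorescence was recorded first to assess viability.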
Experiment [7] is described as follows: Nrf2 qHTS screen for inhibitors: Validation (AID 493153; active means well fitted inhibition curve with a large enough effect in the main read-out, with a control signal flat, not every such curve was filed as active; further: potency means the concentration at half of the fitted maximal effect). The following applies: Potency: luciferase luminescence; viability change: measured here: cytotoxicity max response. In short, it runs like this: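 Concentration-response on A549 ARE_Fluc reporter cells exposed 18-24 h at 37 C, 5% CO2. Cytotoxicity read first by CellTiter-Fluor fluorescence (Ex 405/Em 525), then Nrf2 inhibition by BugLite luminescence after 15 min.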

For experiment [8], the target named is Galactokinase (Homo sapiens) (UniProt P51570). In words: qHTS Validation Assay for Inhibitors of Human Galactokinase (GALK) (AID 493189). Further: 0% is about no effect. In a few lines: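 GALK (5 nM) with 35 uM ATP and 100 uM galactose in HEPES pH8.0, MgCl2, NaCl, DTT, BSA; 1 h at room temperature. Residual ATP read by Kinase-Glo Plus luminescence after 10 min.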
Experiment [9] in a line: Validation screen for small molecules that induce DNA re-replication in SW480 colon adenocarcinoma cells (AID 504364). Further: 0% is about no effect. In short, it runs like this:
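Image-based DNA content read-out: Hoechst stain 40 min, total nuclear fluorescence intensity (ex 405 nm, em 500-530 nm) after 48 h compound exposure of 250 SW480 cells/well at 37 C, 5% CO2, versus DMSO vehicle.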

A short description of experiment [10]: qHTS for Inhibitors of ATXN expression: Validation of Cytotoxic Assay (AID 588349). Further: on the % scale 0 is the no-effect control and ±100 the full control effect. In short, it runs like this:
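Cytotoxicity counter-screen: ATP-based luminescent viability (CellTiter Glo) after 72 hr exposure of HEK293 cells to a compound titration at 37 degrees C.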

Experiment [11] addresses Estrogen receptor (Homo sapiens) (UniProt P03372). In words: qHTS assay for small molecule antagonists of estrogen receptor alpha signaling (AID 588513; active means well fitted curve in the direction sought with a large enough effect in the signal ratio, with a control signal flat, not every such curve was filed as active; the % refers to the signal ratio; further: on the % scale 0 is the no-effect control and ±100 the full control effect). In a few lines: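 ER-alpha-UAS-bla GripTite HEK 293 cells in medium with 2% charcoal/dextran-treated FBS were preincubated 4 h at 37 C, dosed with compound (1:2 titration), stimulated with 0.5nM 17-beta-estradiol for 18 h, then read by CCF4 beta-lactamase fluorescence.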

Experiment [12] shares this target. Kind of experiment: qHTS assay for small molecule agonists of estrogen receptor alpha signaling (AID 588514; calls by dose curve;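 further: 0% = vehicle only and 100% = reference agonist; nearly all actives have a fitted effect of over 70% in size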). In short, it runs like this:
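EC50 and efficacy came from Hill fits of beta-lactamase reporter signal (CCF4 dye, 2 h at room temperature) scaled between DMSO and 20 nM 17-beta-estradiol. Agonist mode: HEK293 ER-alpha-UAS-bla cells in charcoal/dextran-stripped serum medium, 18 h compound exposure at 37 C.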

For experiment [13], the target named is Bile acid receptor (Homo sapiens) (UniProt Q96RI1). In words: qHTS assay for small molecule antagonists of farnesoid X receptor signaling (AID 588526; calls by dose curve; further: on the % scale 0 is the no-effect control and ±100 the full control effect). In a few lines:
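Antagonist mode: titrated compounds tested against chenodeoxycholic acid stimulation (normalized to 50 uM CDCA and DMSO) in GeneBLAzer HEK293T cells for 16 h. Beta-lactamase read by CCF4 fluorescence; IC50 from Hill fits.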

The target of experiment [14] is Glucocorticoid receptor (Homo sapiens) (UniProt P04150). In words: qHTS assay for small molecule agonists of glucocorticoid receptor signaling (AID 588532; active means well fitted curve in the direction sought with a large enough effect in the signal ratio, with a control signal flat; the % refers to the signal ratio; further: potency means the concentration at half of the fitted maximal effect;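 on activation: 100% = dexamethasone at 0.1 µM and 0% = DMSO only wells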). The following applies: HeLa MMTV-bla, beta-lactamase ratio, agonist, 18 h; activation: stronger effect = higher value, percent of dexamethasone control, DMSO zero. In a few lines:
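MMTV-bla HeLa beta-lactamase reporter cells in 1% charcoal/dextran FBS medium, compounds up to 92 uM for 18 h at 37 C, CCF4 readout; normalized to 0.1 uM dexamethasone (100%), EC50 and efficacy from Hill fits.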

Experiment [15] shares this target. Kind of experiment: qHTS assay for small molecule antagonists of glucocorticoid receptor signaling (AID 588533; active means well fitted inhibition curve with a large enough effect in the signal ratio, with a control signal flat, not every such curve was filed as active; the % refers to the signal ratio). In a few lines:
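Antagonist-mode qHTS: compound titrations added to GRE-bla HeLa cells, then dexamethasone 2 nM final; 18 h, 37 C. CCF4 FRET fluorescence normalized to dexamethasone and DMSO; IC50 from Hill fit.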

Experiment [16] in a line: qHTS assay for small molecule antagonists of peroxisome proliferator-activated receptor delta signaling (AID 588535; active means well fitted inhibition curve with a large enough effect in the signal ratio, with a control signal flat, not every such curve was filed as active; the % refers to the signal ratio;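 on max response: cells co-treated with a PPAR-delta agonist as stimulator during compound exposure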). To be noted: HEK293T PPARd-UAS-bla, beta-lactamase FRET ratio, 18 h; 460 nm channel. In a few lines: (§1)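 Fluorescence from CCF4-loaded GeneBLAzer PPAR-delta-UAS-bla HEK293T cells (2 hrs RT loading) quantified reporter inhibition after an 18 hr, 37 C compound exposure across a titration.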

In experiment [17] the target is Peroxisome proliferator-activated receptor delta (Homo sapiens) (UniProt Q03181). Described as above. In short, it runs like this: as §1

Structures are written as SMILES. Inconclusive results are not listed. Calls of active or inactive are those of the source. Unless noted, the call rests on the fitted dose curve; in most records, active means well fitted curve in the direction sought with a large enough effect; inconclusive means small, poorly fitted or top-dose-only effect, or another doubt; inactive means no such curve, though single readings can be large; an effect the other way counts as inactive or inconclusive.

Chain of Ubiquitin carboxyl-terminal hydrolase 1 (Homo sapiens) (O94782 whole entry, looked up): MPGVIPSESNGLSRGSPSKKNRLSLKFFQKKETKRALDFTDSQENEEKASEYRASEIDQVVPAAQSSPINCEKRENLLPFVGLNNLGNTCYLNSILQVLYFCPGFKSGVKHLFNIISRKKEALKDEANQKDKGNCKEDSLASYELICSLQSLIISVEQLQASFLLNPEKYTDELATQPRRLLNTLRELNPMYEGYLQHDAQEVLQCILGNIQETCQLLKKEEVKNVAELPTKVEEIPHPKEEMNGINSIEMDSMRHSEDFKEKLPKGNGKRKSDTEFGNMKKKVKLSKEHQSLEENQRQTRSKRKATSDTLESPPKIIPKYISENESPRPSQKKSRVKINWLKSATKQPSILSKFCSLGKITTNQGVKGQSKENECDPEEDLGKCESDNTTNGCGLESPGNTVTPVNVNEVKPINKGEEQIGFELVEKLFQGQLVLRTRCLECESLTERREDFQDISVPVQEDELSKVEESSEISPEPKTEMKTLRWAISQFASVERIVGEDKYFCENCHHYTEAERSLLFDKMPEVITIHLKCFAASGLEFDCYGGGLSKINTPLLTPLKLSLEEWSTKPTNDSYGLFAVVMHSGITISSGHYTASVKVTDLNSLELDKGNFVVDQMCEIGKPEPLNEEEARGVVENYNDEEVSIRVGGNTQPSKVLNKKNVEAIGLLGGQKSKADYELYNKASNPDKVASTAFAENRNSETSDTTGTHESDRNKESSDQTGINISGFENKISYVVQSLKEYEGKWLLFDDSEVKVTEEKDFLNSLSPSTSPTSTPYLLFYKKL
Chain of phosphoglycerate mutase (Leishmania major) (Q4Q090 1-553): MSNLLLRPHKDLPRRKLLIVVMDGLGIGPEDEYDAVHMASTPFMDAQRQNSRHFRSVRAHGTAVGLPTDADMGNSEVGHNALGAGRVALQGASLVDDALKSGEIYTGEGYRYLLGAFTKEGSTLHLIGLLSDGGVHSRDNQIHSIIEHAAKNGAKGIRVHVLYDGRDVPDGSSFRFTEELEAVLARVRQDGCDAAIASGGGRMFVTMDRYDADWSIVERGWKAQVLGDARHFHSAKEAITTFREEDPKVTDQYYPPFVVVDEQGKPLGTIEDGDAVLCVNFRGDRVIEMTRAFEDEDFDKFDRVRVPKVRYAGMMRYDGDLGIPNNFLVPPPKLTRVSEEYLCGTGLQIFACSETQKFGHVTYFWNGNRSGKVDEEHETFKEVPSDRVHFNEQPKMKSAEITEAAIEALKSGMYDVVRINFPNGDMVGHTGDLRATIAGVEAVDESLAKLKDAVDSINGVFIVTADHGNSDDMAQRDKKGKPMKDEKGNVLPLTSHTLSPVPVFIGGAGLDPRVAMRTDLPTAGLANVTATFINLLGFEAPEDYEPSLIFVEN
Chain of Galactokinase (Homo sapiens) (P51570 whole entry, looked up): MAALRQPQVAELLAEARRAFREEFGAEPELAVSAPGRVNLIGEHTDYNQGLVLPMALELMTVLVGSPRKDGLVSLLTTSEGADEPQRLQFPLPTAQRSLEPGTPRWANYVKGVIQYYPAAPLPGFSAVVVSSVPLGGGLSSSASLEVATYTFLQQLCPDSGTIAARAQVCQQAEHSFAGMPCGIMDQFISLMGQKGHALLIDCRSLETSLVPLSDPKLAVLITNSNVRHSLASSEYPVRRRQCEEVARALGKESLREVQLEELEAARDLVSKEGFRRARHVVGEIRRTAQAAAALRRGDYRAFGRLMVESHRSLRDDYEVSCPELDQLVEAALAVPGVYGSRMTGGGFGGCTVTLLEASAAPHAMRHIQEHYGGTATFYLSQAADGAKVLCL
Chain of Phosphoglycerate kinase, glycosomal (Trypanosoma brucei brucei) (P07378 whole entry, looked up): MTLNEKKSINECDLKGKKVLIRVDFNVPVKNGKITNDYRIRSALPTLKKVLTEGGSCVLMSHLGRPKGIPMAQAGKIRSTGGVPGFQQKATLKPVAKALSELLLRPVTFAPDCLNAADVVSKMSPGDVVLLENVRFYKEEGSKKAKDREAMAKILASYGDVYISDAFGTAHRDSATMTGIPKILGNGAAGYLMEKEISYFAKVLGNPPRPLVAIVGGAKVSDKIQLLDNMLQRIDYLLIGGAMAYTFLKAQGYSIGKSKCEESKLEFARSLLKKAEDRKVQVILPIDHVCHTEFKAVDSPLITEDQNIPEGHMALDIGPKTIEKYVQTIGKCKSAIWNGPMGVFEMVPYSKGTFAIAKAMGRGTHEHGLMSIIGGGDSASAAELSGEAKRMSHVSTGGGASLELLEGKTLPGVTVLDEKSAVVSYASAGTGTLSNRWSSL
Chain of Estrogen receptor (Homo sapiens) (P03372 whole entry, looked up): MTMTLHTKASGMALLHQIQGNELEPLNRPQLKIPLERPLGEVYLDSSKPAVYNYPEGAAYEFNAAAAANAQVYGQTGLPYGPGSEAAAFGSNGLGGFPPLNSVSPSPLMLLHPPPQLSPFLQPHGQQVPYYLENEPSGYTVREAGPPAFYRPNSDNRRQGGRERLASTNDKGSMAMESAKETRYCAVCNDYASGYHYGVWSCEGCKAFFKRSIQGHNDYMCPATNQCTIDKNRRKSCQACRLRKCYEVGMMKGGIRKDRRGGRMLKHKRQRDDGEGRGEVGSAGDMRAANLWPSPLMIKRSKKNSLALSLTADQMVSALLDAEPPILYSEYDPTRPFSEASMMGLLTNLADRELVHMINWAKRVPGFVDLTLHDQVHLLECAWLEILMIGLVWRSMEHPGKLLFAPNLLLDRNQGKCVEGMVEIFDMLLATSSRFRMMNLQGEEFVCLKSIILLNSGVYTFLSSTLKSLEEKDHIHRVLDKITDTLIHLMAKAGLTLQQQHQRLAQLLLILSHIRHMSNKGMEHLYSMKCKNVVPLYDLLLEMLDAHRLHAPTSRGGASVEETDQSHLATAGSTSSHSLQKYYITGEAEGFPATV
Chain of Peptidyl-prolyl cis-trans isomerase NIMA-interacting 1 (Homo sapiens) (Q13526 whole entry, looked up): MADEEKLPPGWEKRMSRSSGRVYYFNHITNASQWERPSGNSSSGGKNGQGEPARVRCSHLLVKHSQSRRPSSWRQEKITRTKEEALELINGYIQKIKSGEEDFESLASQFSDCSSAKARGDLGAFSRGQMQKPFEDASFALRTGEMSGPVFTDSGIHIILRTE
Chain of Glucocorticoid receptor (Homo sapiens) (P04150 whole entry, looked up): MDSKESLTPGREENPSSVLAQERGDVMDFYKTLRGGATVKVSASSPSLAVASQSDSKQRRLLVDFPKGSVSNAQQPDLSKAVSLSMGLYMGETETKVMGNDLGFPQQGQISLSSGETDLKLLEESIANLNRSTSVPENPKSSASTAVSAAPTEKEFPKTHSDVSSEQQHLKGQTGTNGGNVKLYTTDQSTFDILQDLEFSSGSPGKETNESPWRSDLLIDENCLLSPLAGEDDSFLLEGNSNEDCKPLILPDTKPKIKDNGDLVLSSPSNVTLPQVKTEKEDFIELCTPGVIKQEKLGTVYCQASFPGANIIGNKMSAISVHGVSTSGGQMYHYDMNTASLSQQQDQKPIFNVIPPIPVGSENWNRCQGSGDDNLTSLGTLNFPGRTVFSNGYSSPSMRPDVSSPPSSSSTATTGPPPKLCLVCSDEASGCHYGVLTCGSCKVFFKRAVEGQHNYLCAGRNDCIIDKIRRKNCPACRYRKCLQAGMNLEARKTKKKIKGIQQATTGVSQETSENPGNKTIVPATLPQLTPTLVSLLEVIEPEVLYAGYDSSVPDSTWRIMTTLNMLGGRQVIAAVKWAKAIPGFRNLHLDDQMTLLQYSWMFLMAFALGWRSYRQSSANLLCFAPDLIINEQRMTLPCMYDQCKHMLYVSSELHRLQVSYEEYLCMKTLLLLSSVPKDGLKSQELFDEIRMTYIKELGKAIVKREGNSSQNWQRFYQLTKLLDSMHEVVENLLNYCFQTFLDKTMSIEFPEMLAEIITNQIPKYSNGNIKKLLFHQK
Chain of Bile acid receptor (Homo sapiens) (Q96RI1 whole entry, looked up): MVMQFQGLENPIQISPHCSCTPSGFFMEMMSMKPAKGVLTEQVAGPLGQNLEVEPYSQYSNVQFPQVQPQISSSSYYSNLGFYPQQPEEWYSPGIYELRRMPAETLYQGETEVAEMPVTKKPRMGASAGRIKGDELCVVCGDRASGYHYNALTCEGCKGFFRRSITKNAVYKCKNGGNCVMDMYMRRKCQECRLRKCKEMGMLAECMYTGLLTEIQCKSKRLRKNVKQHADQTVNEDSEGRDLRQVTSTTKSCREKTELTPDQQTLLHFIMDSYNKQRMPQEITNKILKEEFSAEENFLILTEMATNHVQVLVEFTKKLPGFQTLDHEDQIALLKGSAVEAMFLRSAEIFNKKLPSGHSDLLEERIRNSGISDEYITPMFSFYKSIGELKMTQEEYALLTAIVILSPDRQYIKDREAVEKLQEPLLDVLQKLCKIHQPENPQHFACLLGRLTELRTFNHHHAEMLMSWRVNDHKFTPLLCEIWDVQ
Chain of Peroxisome proliferator-activated receptor delta (Homo sapiens) (Q03181 whole entry, looked up): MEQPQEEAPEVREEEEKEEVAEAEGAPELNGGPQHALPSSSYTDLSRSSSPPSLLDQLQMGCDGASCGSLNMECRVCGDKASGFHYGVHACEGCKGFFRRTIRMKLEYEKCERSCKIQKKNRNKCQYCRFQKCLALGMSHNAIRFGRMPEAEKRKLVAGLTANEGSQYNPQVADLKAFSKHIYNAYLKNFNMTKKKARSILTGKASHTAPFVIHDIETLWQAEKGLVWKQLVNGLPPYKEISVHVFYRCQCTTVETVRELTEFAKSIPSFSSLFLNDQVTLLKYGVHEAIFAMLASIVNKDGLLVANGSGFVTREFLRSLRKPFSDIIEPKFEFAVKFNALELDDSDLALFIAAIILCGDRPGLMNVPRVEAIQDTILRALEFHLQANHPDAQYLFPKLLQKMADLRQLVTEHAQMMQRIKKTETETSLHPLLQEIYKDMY

Regarding `COc1ccc2c(c1OC)C(=O)O[C@@H]2[C@H]1c2c(cc3c(c2OC)OCO3)CCN1C`, the call in [1], in [2], in experiment [3] and in experiment [4] was inactive. Also, the Potency entry in experiment [5] and in [6] was “inactive” in each case.

Turning to `CSc1ccc(C(=O)c2[nH]c(=O)[nH]c2C)cc1`, the Potency entry in [7], in experiment [5] and in experiment [6] was “inactive” throughout. Further, the viability change in experiment [7] worked out at 0%. The result in experiment [1], in experiment [8], in experiment [9], in experiment [2], in experiment [3] and in experiment [4] was inactive.

`CC(C)(Oc1ccc(CCNC(=O)c2ccc(Cl)cc2)cc1)C(=O)O`: the Potency result in experiment [7], in experiment [5], in [10], in experiment [6], in experiment [12] and in experiment [15] was “inactive” in each case. Besides, the viability change in experiment [7] amounted to 5.14%. Besides, the result in experiment [1], in experiment [2], in [3], in [4], in [11] and in experiment [13] was inactive. In addition, the activation in experiment [14] was -5.13% (inactive).

With `NC(=O)c1cn(Cc2c(F)cccc2F)nn1`, the Potency entry in experiment [7], in [5], in [10] and in experiment [6] was “inactive” in each case. Further, the viability change in experiment [7] is -8.96%. Besides, the compound was called inactive in experiment [1], in experiment [2], in experiment [3] and in experiment [4].

For the compound `C[C@]12C=CC(=O)C=C1CC[C@H]1[C@@H]3C[C@@H](O)[C@](O)(C(=O)CO)[C@@]3(C)C[C@H](O)[C@@]12F`, the Potency in [7] was 82 nM (active); in [14] it was 112 nM (active). Also, the viability change in experiment [7] was -4.26%. The call in [1], in experiment [8], in experiment [9], in experiment [2], in [3] and in experiment [4] was inactive. Also, the call in experiment [11] and in experiment [17] was inactive. Besides, the Potency result in experiment [10], in [6], in experiment [12] and in experiment [15] was “inactive” throughout. Further, the max response in experiment [16] is 10.9%.

Consider `CN(C)CCCN1c2ccccc2Sc2ccc(C(F)(F)F)cc21`, for which, in experiment [7], the Potency result was “inactive”. Besides, the viability change in experiment [7] stood at 0.635%. For the same compound, the call in [8], in experiment [2], in experiment [3] and in experiment [4] was inactive.

Regarding `COC(=O)C1=C(C)NC(C)=C(C(=O)OC(C)(C)CN(C)CCC(c2ccccc2)c2ccccc2)C1c1cccc([N+](=O)[O-])c1` (configuration not stated), the compound was called inactive in experiment [1], in [2], in experiment [3] and in experiment [4].

With `COC(=O)[C@H]1[C@H]2C[C@@H]3c4[nH]c5cc(OC)ccc5c4CCN3C[C@H]2C[C@@H](OC(=O)c2cc(OC)c(OC)c(OC)c2)[C@@H]1OC`, the Potency entry in experiment [7], in [10], in experiment [6] and in experiment [15] was “inactive” each time. Besides, the viability change in experiment [7] is -13.6%. Besides, the result in experiment [1], in [8], in experiment [3] and in experiment [4] was inactive. For the same compound, the activation in experiment [14] is 4.47% (inactive).

With `CC(C)NCC(O)c1cc(O)cc(O)c1` (configuration not stated), the Potency entry in experiment [7], in experiment [5] and in experiment [6] was “inactive” each time. Moreover, in [7], the viability change came to 7.12%. Also, the outcome in [1], in [8], in [9], in [2], in [3] and in [4] was inactive.

Consider `c1cc(CN2CCCCC2)cc(OCCCNc2nc3ccccc3s2)c1`, for which the Potency result in experiment [7] was “inactive”. For the same compound, in [7], the viability change is -17%. The result in experiment [1], in experiment [8], in experiment [2], in experiment [3] and in experiment [4] was inactive.
